Assay results taken from PubChem BioAssay (NCATS).
Unmarked numbers belong to inactive results. Results filed as inconclusive are left out. A call without a number means that no potency is given here. The source made the active and inactive calls. Calls follow the shape of the dose curve; as a rule, active = well fitted curve in the direction sought with a large enough effect; inconclusive = small, poorly fitted or top-dose-only effect, or another doubt; inactive = no such curve, though single readings can be large; an effect the other way counts as inactive or inconclusive.

Experiments:
[1] = target: Glutathione peroxidase 1 (Homo sapiens) (UniProt P07203); test: Primary qHTS Assay for Inhibitors of Recombinant Selenoprotein Glutathione Peroxidase 1 (GPX1) (AID 1845191); also: nearly all actives have a fitted effect of over 65% in size
Method in brief: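 GR-coupled readout: NADPH consumption tracked by fluorescence, ex 340/em 450 nm, at t=0 and after 15 min at RT. Final mix 10 nM GPX1, 1 mM GSH, 0.5 mM CHP, 0.5 mM NADPH, 100 nM GR, 0.01% BSA, following 30 min enzyme–compound preincubation.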

[2] = target: Phospholipid hydroperoxide glutathione peroxidase GPX4 (Homo sapiens) (UniProt P36969); test: Primary qHTS Assay for Inhibitors of Recombinant Selenoprotein Glutathione Peroxidase 4 (GPX4) (AID 1845192); also: nearly all actives have a fitted effect of over 65% in size; as to activity change, negative = inhibition: series mostly up to about 50 µM
Method in brief: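 Steps: GPX4 plus compound, 30 min RT; add GR/GSH/NADPH master mix; start with cumene hydroperoxide; read 340/450 nm fluorescence at 0 and 15 min. Finals were 200 nM GPX4, 1 mM GSH, 0.5 mM CHP, 0.5 mM NADPH, 100 nM GR.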

[3] = target: Luciferin 4-monooxygenase (Photinus pyralis) (UniProt P08659); test: Primary firefly luciferase (FLuc) qHTS assay for identification of artifact compounds. (AID 1845220); also: nearly all actives have a fitted effect of over 60% in size; as to activity change, negative = inhibition: series mostly up to about 54 µM
Method in brief: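 D-luciferin and ATP (10 uM each, final) in Tris acetate buffer pH 7.6 were incubated with compounds for 15 min at room temperature. The reaction was started with 10 nM Photinus pyralis luciferase and luminescence read after 5 min. Percent inhibition was fitted to a 4-parameter Hill equation.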

[4] = Primary fluorescence-based thiol-reactive (MSTI) qHTS assay for identification of artifact compounds. (AID 1845221); also: nearly all actives have a fitted effect of over 65% in size; also: potency is read from the fitted curve at half-maximal effect;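 as to activity change, negative = thiol reactive: series mostly up to about 54 µM; thiol-reactive compounds lower the probe fluorescence signal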
Method in brief: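 In PBS pH 7.4 with 2% DMSO, each compound met 4 uM MSTI for one hour at ambient temperature, shielded from light, before fluorescence detection.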

[5] = system: Nanoluciferase (engineered Oplophorus gracilirostris luciferase); test: Primary Nanoluciferase (NLuc) qHTS assay for identification of artifact compounds. (AID 1845222); also: series mostly up to about 54 µM
Method in brief: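 Diluted conditioned medium from NLuc-expressing S16 cells treated with compounds for 15 min at room temperature, then Nano-Glo substrate added; luminescence read after 5 min. Percent inhibition versus no-enzyme and DMSO controls fitted to 4-parameter Hill equation.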

[6] = Primary redox qHTS assay for identification of artifact compounds. (AID 1845223)
Method in brief: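 Redox-cycling detection via DTT (250 uM final) oxidation coupled to Amplex Red (25 uM)/HRP (250 mU/mL) in HBSS. 15 min preincubation plus 30 min after DTT, room temperature. Ex/Em 525/598 nm; 4-parameter Hill fit against DMSO and 10 uM DA3003.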

Chain of Glutathione peroxidase 1 (Homo sapiens) (P07203 whole entry, looked up): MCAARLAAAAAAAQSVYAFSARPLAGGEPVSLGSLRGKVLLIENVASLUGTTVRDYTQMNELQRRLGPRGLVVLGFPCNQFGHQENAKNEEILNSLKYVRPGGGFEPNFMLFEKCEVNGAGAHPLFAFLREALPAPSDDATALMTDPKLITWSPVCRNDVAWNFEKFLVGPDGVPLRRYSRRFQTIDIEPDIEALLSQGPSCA
Chain of Phospholipid hydroperoxide glutathione peroxidase GPX4 (Homo sapiens) (P36969 whole entry, looked up): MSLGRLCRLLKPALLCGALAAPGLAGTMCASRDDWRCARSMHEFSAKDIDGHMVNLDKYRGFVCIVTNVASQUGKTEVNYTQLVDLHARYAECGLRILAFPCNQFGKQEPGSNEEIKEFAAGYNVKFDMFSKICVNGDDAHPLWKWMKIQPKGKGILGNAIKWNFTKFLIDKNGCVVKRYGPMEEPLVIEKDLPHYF

| SMILES | Potency [1] | Potency [2] | Potency [3] | Potency [4] | Potency [5] | Potency [6] | activity change, negative = inhibition [3] | activity change, negative = thiol reactive [4] | activity, negative = inhibition [5] | redox activity (% of DA3003) [6] |
| --- | --- | --- | --- | --- | --- | --- | --- | --- | --- | --- |
| CC1=CC(=O)[C@]2(O[C@@H]3O[C@@H](C)[C@H](O)[C@@H](O)[C@H]3O)C=CO[C@@H](O[C@@H]3O[C@H](CO)[C@@H](O)[C@H](O)[C@H]3O)[C@H]12 | inactive | inactive | inactive | 5.82 µM (active) | inactive | inactive | – | – | – | – |
| C/C=C(/C)C(=O)O[C@H]1C[C@]2(C)O[C@@H]2[C@@H](OC(C)=O)[C@@]2(C)CC[C@@](O)(C(C)C)[C@H]12 | inactive | inactive | inactive | inactive | inactive | inactive | – | – | – | – |
| COC(=O)C(CC1(OC(=O)C(C)C)c2ccccc2N2C(=O)C(C)(C)N(O)C21)n1cnc2ccccc2c1=O (stereo unspecified) | inactive | inactive | inactive | inactive | inactive | inactive | – | – | – | – |
| CN(C)CC(c1ccc(O)cc1)C1(O)CCCCC1 (stereo unspecified) | inactive | inactive | inactive | inactive | inactive | inactive | – | – | – | – |
| CCOc1nc2c(N)ncnc2n1CC | inactive | inactive | inactive | inactive | inactive | inactive | – | – | – | – |
| O=C(O)c1ccnc2cc(C(OCC3CCC(F)(F)CC3)c3ccccc3Cl)[nH]c12 (stereo unspecified) | inactive | inactive | inactive | inactive | inactive | inactive | – | – | – | – |
| CC(=O)OCC1=C[C@@H]2OC(=O)C3=CO[C@@H](O[C@@H]4O[C@H](CO)[C@@H](O)[C@H](O)[C@H]4O)[C@H]1[C@@H]32 | inactive | inactive | inactive | inactive | inactive | inactive | – | – | – | – |
| C[C@@H]1CC2OC(=O)C3=C2C(CCC3O)[C@@]12C[C@@H](c1ccoc1)OC2=O (stereo partly specified) | inactive | inactive | inactive | inactive | inactive | inactive | – | – | – | – |
| CC(=O)/C=C/[C@H]1[C@](C)(O)[C@@H](O)[C@H](O)C2C(C)(C)CCC[C@@]21C (stereo partly specified) | inactive | inactive | inactive | inactive | inactive | inactive | – | – | – | – |
| CC(C)C1C(OC(=O)/C=C/c2ccccc2)CC2(C)OC2CCC2(C)OC2C1O (stereo unspecified) | inactive | inactive | inactive | inactive | inactive | inactive | – | – | – | – |
| COc1cc(O)cc2c1C(=O)OC(C)C2 (stereo unspecified) | inactive | inactive | inactive | inactive | inactive | inactive | – | – | – | – |
| O=C(NC1CCN(CC(F)(F)F)CC1)c1ccc(-c2cccc(F)c2)nc1 | inactive | inactive | inactive | inactive | inactive | inactive | – | – | – | – |
| C=CC(C)(O)CC/C=C(\C)C(=O)O[C@@H]1[C@@H](O)[C@H](OC(C)(C=C)CC/C=C(\C)C(=O)O[C@@H]2O[C@H](CO)[C@@H](O)[C@H](O)[C@H]2O)O[C@H](CO)[C@H]1OC(=O)/C(C)=C/CCC(C)(O)C=C (stereo partly specified) | inactive | inactive | – | – | – | – | 0.429% [at 11.6 µM] | 71.6% [at 11.5 µM] | 0.542% [at 11.6 µM] | -5.92% [at 11.5 µM] |
| C=C1[C@H]2CCC3[C@]4(C)CCC[C@@](C)(C(=O)O)C4CC[C@]3(C2)[C@H]1OC(C)=O (stereo partly specified) | inactive | inactive | inactive | inactive | inactive | inactive | – | – | – | – |
| CC(C)(OC1OC(CO)C(O)C(O)C1O)C1CCC(O)(CO)C2CC(=O)C(C)(O)C2C1 (stereo unspecified) | inactive | inactive | inactive | inactive | inactive | inactive | – | – | – | – |
| CC1(C)CCC[C@]2(C)C1CC=C(CO)[C@H]2CC/C(=C/CO)CO (stereo partly specified) | inactive | inactive | inactive | inactive | inactive | inactive | – | – | – | – |
| C[C@@H]1C(=O)O[C@H](C)[C@H]1C[C@@H](O)[C@](C)(O)[C@H]1CC[C@@]2(O)C3=CC(=O)[C@@H]4C[C@@H](O)[C@@H](O)C[C@]4(C)C3CC[C@]12C (stereo partly specified) | inactive | inactive | inactive | inactive | inactive | inactive | – | – | – | – |
| Cc1occc(=O)c1O[C@@H]1O[C@H](CO[C@@H]2OC[C@](O)(CO)[C@H]2O)[C@@H](O)[C@H](O)[C@H]1O | inactive | inactive | inactive | inactive | inactive | inactive | – | – | – | – |
| Cc1ncc([N+](=O)[O-])n1C[C@H](O)CN1CCOCC1 | inactive | inactive | inactive | inactive | inactive | inactive | – | – | – | – |
| C=C(C)[C@@H]1CC[C@]2(C)CC[C@]3(C)C(CCC4[C@@]5(C)CC[C@H](O)C(C)(C)C5CC[C@]43C)C12 (stereo partly specified) | inactive | inactive | inactive | inactive | inactive | inactive | – | – | – | – |
| CC1(C)CC[C@]2(C(=O)O)CC[C@]3(C)C(=CCC4[C@@]5(C)CC[C@H](O[C@@H]6O[C@H](C(=O)O)[C@@H](O)[C@H](O)[C@H]6O)C(C)(C)C5CC[C@]43C)C2C1 (stereo partly specified) | inactive | inactive | inactive | inactive | inactive | inactive | – | – | – | – |
